# Assay results as given in PubChem BioAssay (Tox21).
# Unmarked numbers belong to inactive results. Inconclusive results are not listed. Entries that show only a call come without a potency. Activity calls are given as the source filed them. Unless noted, calls follow the shape of the dose curve; as a rule, active = well fitted curve in the direction sought with a large enough effect in the repeat runs; inconclusive = weak or mixed curves; inactive = no such curve, though single readings can be large; an effect the other way counts as inactive or inconclusive.
# Legend:
# [1] = qHTS RealTime-Glo MT Cell Viability Assay in HEK293 cells - 24 hour (AID 1224886); also: nearly all actives have a fitted effect of over 50% in size; also: potency is read from the fitted curve at half-maximal effect
# Summary of the method: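 Quantitative high-throughput screen of the Tox21 10K library in HEK293: cells and RealTime-Glo reagents plated together, compound added at 5 h, luminescence monitored through 40 h at 37 C.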
# [2] = qHTS RealTime-Glo MT Cell Viability Assay in HEK293 cells - 8 hour (AID 1224887); also: nearly all actives have a fitted effect of over 50% in size; also: potency is read from the fitted curve at half-maximal effect
# Summary of the method: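 Real-time viability in HEK293: signal arises when living cells convert a prosubstrate for NanoLuc in the medium, so luminescence tracks viable cell number. Compound (23 nL, DMSO) added 5 h post-seeding; kinetic reads at 0–40 h, 37 C.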
# [3] = qHTS RealTime-Glo MT Cell Viability Assay in HepG2 cells - 0 hour (AID 1224889); also: nearly all actives have a fitted effect of over 50% in size
# Summary of the method: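 Compound treatment began 5 h after plating HepG2 cells (600/well) with NanoLuc luciferase and prosubstrate. Plates stayed at 37 C for 40 h; luminescence was captured at six time points, 0 h through 40 h.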
# [4] = A CellTox Green Cytotoxicity Assay to monitor cytotoxicity in HepG2 cells - 8 hour (AID 1224890); also: nearly all actives have a fitted effect of over 45% in size
# Summary of the method: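 Cells and non-lytic dye reagent are dispensed together (600 HepG2 cells/well) and incubated 5 h before DMSO compound transfer. Kinetic fluorescence is then recorded in the same wells during 40 h at 37 C.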
# [5] = qHTS assay to identify small molecule antagonists of the estrogen receptor alpha (ER-alpha) signaling pathway using the BG1 cell line in the presence of 0.1 nM 17-beta-estradiol - cell viability counter screen (AID 1259241); also: nearly all actives have a fitted effect of over 40% in size
# Summary of the method: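 Viability in VM7Luc4E2 cells after 22 hr compound exposure under 0.1 nM 17beta-estradiol stimulation, by CellTiter-Fluor.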
# [6] = qHTS assay to identify small molecule antagonists of the androgen receptor (AR) signaling pathway using the MDA cell line in the presence of 0.5 nM R1881 - cell viability counter screen (AID 1259242); also: nearly all actives have a fitted effect of over 45% in size
# Summary of the method: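 Steps: plate MDA-kb2 cells, rest 5 hr at 37C without CO2; pin in compounds in DMSO; add R1881 to 0.5 nM final; incubate 16 hr; add CellTiter-Fluor, 30 min; read fluorescence.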
# [7] = biological target: Estrogen receptor (Homo sapiens) (UniProt P03372); assay: qHTS assay to identify small molecule antagonists of the estrogen receptor alpha (ER-alpha) signaling pathway using the BG1 cell line in the presence of 0.1 nM 17-beta-estradiol (AID 1259244); also: nearly all actives have a fitted effect of over 50% in size
# Summary of the method: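 Antagonist mode: compounds in DMSO are pinned onto VM7Luc4E2 reporter cells, 0.1 nM final 17beta-estradiol is added, and after 22 h at 37C luciferase luminescence is measured with ONE-Glo.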
# [8] = qHTS assay to identify small molecule HDAC inhibitors (AID 1259364);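 also: wild-type HCT-116 cells with endogenous class I/II HDAC activity; top concentration of the series differs between compounds; nearly all actives have a fitted effect of over 45% in size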
# Summary of the method: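 Cells (HCT-116, wild type) are seeded at 1,500 per well, incubated overnight, treated with compound in DMSO for 2 hr, then developed with HDAC-Glo I/II reagent for 30 min at room temperature.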
# [9] = qHTS assay to identify small molecule HDAC inhibitors - cell viability counter screen (AID 1259365)
# Summary of the method: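 Cytotoxicity was gauged in wild-type HCT-116 cells after a brief 2hr treatment with DMSO-dissolved compounds at 37C and 5% CO2, using CellTiter-Glo luminescence developed for 30min at room temperature.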
# [10] = qHTS assay to identify small molecule agonists of the sonic hedgehog signaling (Shh) pathway - cell viability counter screen (AID 1259366); also: nearly all actives have a fitted effect of over 50% in size
# Summary of the method: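 Stable Gli1-Luc NIH/3T3 clone, 2,000 cells/well. Compound exposure 24hr at 37C. Read-out: CellTiter-Fluor fluorescence.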
# [11] = qHTS assay to identify small molecule antagonists of the sonic hedgehog signaling (Shh) pathway - cell viability counter screen (AID 1259367); also: nearly all actives have a fitted effect of over 55% in size
# Summary of the method: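 Cytotoxicity was assessed in parallel with Shh reporter activity by measuring live-cell protease fluorescence (CellTiter-Fluor) in NIH/3T3 cells stably carrying Gli1-Luc, treated with compound under conditioned medium stimulation for 23 hr plus 1 hr reagent incubation.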
# [12] = qHTS assay to identify small molecule agonists of the sonic hedgehog signaling (Shh) pathway (AID 1259368; calls by dose curve;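 also: NIH/3T3-derived 3T3Gli1-Luc cells carrying a stable Gli1-driven firefly luciferase reporter; series mostly up to about 92 µM; nearly all actives have a fitted effect of over 15% in size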)
# Summary of the method: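 Cells of a mouse NIH/3T3 clone stably expressing luciferase under the Gli1 transcriptional response element are exposed to test chemicals for 24 hr at 37 C. Pathway activation is detected as a rise in luminescence.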
# [13] = qHTS assay to identify small molecule antagonists of the sonic hedgehog signaling (Shh) pathway (AID 1259369; calls by dose curve; also: nearly all actives have a fitted effect of over 45% in size)
# Summary of the method: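 Cells are plated and held 4hr at 37 C, compounds (DMSO) are pinned in, conditioned medium is added to stimulate the pathway, and after 24hr luciferase reagent is added for 30min before luminescence is read.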
# [14] = biological target: Estrogen receptor beta (Homo sapiens) (UniProt Q92731); assay: qHTS assay to identify small molecule antagonists of the estrogen receptor beta (ER-beta) signaling pathway (AID 1259378; active = well fitted inhibition curve with a large enough effect in the signal ratio in the repeat runs, not every such curve was filed as active; the % refers to the signal ratio)
# Summary of the method: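 ER-beta-UAS-bla HEK293T (GripTite) cells in 2% charcoal-stripped FBS medium were preincubated 6 hr at 37C, dosed with compound, then stimulated with 1 nM E2 (final) for 16 hr; beta-lactamase reporter read by B/G FRET fluorescence after 2 hr substrate loading.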
# [15] = qHTS assay to identify small molecule agonists of the estrogen receptor beta (ER-beta) signaling pathway - cell viability counter screen (AID 1259380); also: nearly all actives have a fitted effect of over 30% in size
# Summary of the method: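 Cytotoxicity is measured in parallel with the reporter screen: after 16 hr compound exposure at 37C and a 2 hr LiveBLAzer step, CellTiter-Glo is added to the same ER-beta-UAS-bla HEK293T wells and luminescence read after 30 min.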
# [16] = A CellTox Green Cytotoxicity Assay to monitor cytotoxicity in HEK293 cells - 16 hour (AID 1224888); also: nearly all actives have a fitted effect of over 35% in size
# Summary of the method: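 Cells (HEK293, 600/well) and dye reagent are dispensed together. After 5 h at 37 C, 23 nL compound is pinned in. Plates stay at 37 C for 40 h with fluorescence read at 0h, 8h, 16h, 24h, 32h and 40h.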
# [17] = biological target: Estrogen receptor beta (Homo sapiens) (UniProt Q92731); assay: qHTS assay to identify small molecule agonists of the estrogen receptor beta (ER-beta) signaling pathway (AID 1259377; active = well fitted activation curve with a large enough effect in the signal ratio in the repeat runs, not every such curve was filed as active; the % refers to the signal ratio)
# Summary of the method: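 Measured by fluorescence intensity from a B/G FRET beta-lactamase substrate (2 h, room temperature) in ER-beta-UAS-bla HEK293T cells treated with DMSO-dissolved compounds for 16 hr at 37C and 5% CO2.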
# [18] = qHTS assay to identify small molecule agonists of the androgen receptor (AR) signaling pathway in the presence of an antagonist - cell viability counter screen (AID 1259379);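 also: MDA-kb2 human breast cancer cells carrying an MMTV luciferase reporter; series mostly up to about 92 µM; nearly all actives have a fitted effect of over 25% in size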
# Summary of the method: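 Cytotoxicity is assessed by CellTiter-Fluor in MDA-kb2 cells carrying an MMTV-driven luciferase reporter. Cells receive 3.0uM nilutamide plus compounds at 15 concentrations and incubate 16 hr at 37C without CO2 before fluorescence reading.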
# [19] = biological target: Androgen receptor (Homo sapiens) (UniProt P10275); assay: qHTS assay to identify small molecule antagonists of the androgen receptor (AR) signaling pathway using the MDA cell line in the presence of 0.5 nM R1881 (AID 1259243); also: nearly all actives have a fitted effect of over 50% in size
# Summary of the method: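 Stably transfected MDA-kb2 cells express luciferase from an MMTV promoter bearing both AR and GR response elements. Compounds plus 0.5 nM R1881 (final) were incubated 16 hr at 37C without CO2, then luminescence measured.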
# [20] = qHTS assay to identify small molecule phospholipidosis (PLD) inducers (AID 1259344; active = well fitted curve in the direction sought with a large enough effect; an effect the other way counts as inactive or inconclusive)
# Summary of the method: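 Cells (HepG2, 900 per well) attach for 4 h, receive LipidTOX Red and compound together, incubate 24 h at 37 C, are fixed 30 min with paraformaldehyde/Hoechst, then imaged at one site per well.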
# Estrogen receptor (Homo sapiens), sequence (P03372 whole entry, looked up): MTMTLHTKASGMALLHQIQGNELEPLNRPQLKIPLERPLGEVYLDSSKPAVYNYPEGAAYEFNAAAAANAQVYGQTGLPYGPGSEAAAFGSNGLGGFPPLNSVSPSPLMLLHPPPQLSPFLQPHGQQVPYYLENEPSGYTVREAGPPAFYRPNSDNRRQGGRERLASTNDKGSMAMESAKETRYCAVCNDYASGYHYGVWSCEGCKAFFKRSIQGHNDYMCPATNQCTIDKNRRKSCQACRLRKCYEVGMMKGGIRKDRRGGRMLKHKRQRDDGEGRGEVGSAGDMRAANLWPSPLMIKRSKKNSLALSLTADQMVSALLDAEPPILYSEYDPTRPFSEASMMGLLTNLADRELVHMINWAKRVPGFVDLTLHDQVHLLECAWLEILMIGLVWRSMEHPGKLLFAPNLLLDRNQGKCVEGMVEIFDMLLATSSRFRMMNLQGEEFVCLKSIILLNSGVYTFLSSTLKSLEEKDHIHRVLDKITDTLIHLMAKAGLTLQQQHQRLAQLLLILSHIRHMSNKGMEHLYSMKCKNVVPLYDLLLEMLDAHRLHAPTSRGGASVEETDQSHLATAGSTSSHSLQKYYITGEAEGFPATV
# Estrogen receptor beta (Homo sapiens), sequence (Q92731 whole entry, looked up): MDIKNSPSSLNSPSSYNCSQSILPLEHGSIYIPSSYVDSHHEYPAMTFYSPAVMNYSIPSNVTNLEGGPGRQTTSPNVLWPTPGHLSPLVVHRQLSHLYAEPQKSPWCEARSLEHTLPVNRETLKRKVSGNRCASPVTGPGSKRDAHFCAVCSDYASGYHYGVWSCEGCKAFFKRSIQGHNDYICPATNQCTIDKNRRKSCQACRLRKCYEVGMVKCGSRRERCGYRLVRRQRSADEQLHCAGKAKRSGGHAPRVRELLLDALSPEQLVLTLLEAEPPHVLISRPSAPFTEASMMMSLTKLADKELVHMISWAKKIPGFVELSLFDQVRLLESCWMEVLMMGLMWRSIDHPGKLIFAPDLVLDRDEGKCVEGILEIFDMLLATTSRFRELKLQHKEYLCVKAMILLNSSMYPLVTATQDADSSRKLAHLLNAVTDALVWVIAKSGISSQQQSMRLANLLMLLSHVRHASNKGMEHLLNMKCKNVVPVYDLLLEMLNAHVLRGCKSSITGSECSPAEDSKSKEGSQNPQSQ
# Androgen receptor (Homo sapiens), sequence (P10275 whole entry, looked up): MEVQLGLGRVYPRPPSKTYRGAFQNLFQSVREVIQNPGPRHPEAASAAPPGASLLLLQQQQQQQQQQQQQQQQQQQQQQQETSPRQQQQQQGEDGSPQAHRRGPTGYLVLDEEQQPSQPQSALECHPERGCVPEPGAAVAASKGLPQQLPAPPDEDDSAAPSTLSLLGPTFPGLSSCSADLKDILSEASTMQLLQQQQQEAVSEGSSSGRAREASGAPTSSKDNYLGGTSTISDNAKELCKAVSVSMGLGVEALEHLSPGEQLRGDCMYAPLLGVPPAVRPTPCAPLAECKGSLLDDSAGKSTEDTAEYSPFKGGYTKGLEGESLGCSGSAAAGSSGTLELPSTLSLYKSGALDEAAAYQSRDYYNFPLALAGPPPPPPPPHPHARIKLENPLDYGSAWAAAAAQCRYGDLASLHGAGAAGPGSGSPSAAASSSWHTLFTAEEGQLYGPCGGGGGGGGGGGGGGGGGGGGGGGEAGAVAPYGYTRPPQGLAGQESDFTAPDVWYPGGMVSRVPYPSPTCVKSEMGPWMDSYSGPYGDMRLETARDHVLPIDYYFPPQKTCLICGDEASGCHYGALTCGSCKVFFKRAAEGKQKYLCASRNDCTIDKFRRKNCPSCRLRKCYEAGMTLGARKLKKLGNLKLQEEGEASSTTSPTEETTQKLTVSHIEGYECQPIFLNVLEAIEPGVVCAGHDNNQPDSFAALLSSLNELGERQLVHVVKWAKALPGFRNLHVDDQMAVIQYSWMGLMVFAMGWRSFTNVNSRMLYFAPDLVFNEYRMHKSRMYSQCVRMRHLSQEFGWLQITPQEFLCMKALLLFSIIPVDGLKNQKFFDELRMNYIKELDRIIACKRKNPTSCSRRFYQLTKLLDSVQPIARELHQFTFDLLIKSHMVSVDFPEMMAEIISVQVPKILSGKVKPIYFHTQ
SMILES,Potency [1],Potency [2],Potency [3],Potency [4],Potency [5],Potency [6],Potency [7],Potency [8],outcome [9],Potency [10],Potency [11],outcome [12],Potency [13],outcome [14],outcome [15],Potency [16],Potency [17],Potency [18],outcome [19],outcome [20]
CCOC(=O)CCCCCCCCC(=O)OCC,inactive,inactive,inactive,inactive,inactive,inactive,inactive,inactive,inactive,inactive,inactive,inactive,inactive,inactive,inactive,–,–,–,–,–
SCCSCCS,inactive,inactive,–,inactive,inactive,–,–,inactive,inactive,inactive,inactive,inactive,inactive,inactive,inactive,inactive,inactive,inactive,–,–
CC(=O)OCC(=O)[C@@]1(O)[C@H](OC(C)=O)C[C@H]2[C@@H]3CCC4=CC(=O)C=C[C@]4(C)[C@@]3(F)[C@@H](O)C[C@@]21C,inactive,inactive,–,inactive,inactive,inactive,inactive,inactive,inactive,–,inactive,inactive,inactive,–,inactive,inactive,–,inactive,–,–
O=P(O)(O)OCC(O)CO (stereo unspecified),inactive,inactive,inactive,–,inactive,–,–,inactive,–,inactive,inactive,–,inactive,–,inactive,inactive,–,inactive,–,–
Nc1ccnc(=O)[nH]1,inactive,inactive,inactive,inactive,inactive,inactive,inactive,inactive,inactive,inactive,inactive,inactive,inactive,inactive,inactive,–,inactive,–,inactive,–
CC1CCC(C(C)(C)S)C(=O)C1 (stereo unspecified),3.89 µM (active),19.5 µM (active),–,inactive,inactive,inactive,inactive,inactive,inactive,inactive,inactive,inactive,–,inactive,inactive,inactive,inactive,inactive,–,–
CCOC(=O)CCc1ccccc1,inactive,inactive,inactive,–,inactive,–,–,inactive,inactive,–,inactive,inactive,inactive,inactive,inactive,inactive,inactive,inactive,–,–
Cn1c(=O)c2c(ncn2CC2OCCO2)n(C)c1=O,inactive,inactive,–,inactive,inactive,inactive,–,inactive,inactive,inactive,inactive,inactive,inactive,inactive,inactive,inactive,inactive,inactive,inactive,inactive
CC(=O)N1CCN(c2ccc(O)cc2)CC1,inactive,inactive,inactive,inactive,inactive,inactive,–,inactive,inactive,inactive,–,inactive,inactive,inactive,inactive,–,inactive,inactive,inactive,–
O=C(COCCOCCOCC(=O)Nc1c(I)cc(I)c(C(=O)O)c1I)Nc1c(I)cc(I)c(C(=O)O)c1I,inactive,inactive,–,inactive,inactive,inactive,inactive,inactive,inactive,inactive,inactive,inactive,inactive,inactive,inactive,inactive,inactive,inactive,–,inactive
CCCCC[Si](OCC)(OCC)OCC,inactive,inactive,inactive,inactive,inactive,inactive,–,inactive,–,–,inactive,inactive,inactive,inactive,inactive,–,inactive,–,inactive,–
NC(Cc1c[nH]c2ccccc12)C(=O)O (stereo unspecified),inactive,inactive,inactive,–,inactive,–,–,inactive,inactive,–,–,–,inactive,–,inactive,inactive,inactive,–,–,–
Cc1nc2ccccc2c(=O)o1,inactive,inactive,–,inactive,inactive,inactive,inactive,–,–,–,inactive,inactive,inactive,inactive,inactive,inactive,inactive,inactive,–,–
CC(=O)Nc1ncc([N+](=O)[O-])s1,inactive,inactive,–,inactive,inactive,inactive,inactive,inactive,–,inactive,inactive,inactive,–,–,inactive,inactive,–,inactive,–,inactive
Cc1cccc(C(=O)O)c1[N+](=O)[O-],inactive,inactive,–,inactive,inactive,inactive,–,inactive,inactive,inactive,inactive,inactive,inactive,inactive,inactive,inactive,inactive,–,–,–
